In all, about 290,000 compounds went through this assay and about 3,000 (1%) were called active. Rule as the data show it: active = inhibition mostly above about 36% (no sharp cut-off); inactive = mostly below about 34%. For the sample, actives were picked, then their nearest neighbours and some compounds at random.
Experiment: NOD1 signaling inhibitors, primary screen, cell-based, luminescence, uHTS (AID 1578);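 also: HEK-293T reporter cells stimulated with the NOD1 agonist gamma-tri-DAP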
Details: NOD1-driven NF-kB luciferase reporter cells, at 4 µM, active compounds read high
For CSc1ccccc1OCc1cc(C(=O)N2CCC(Oc3cccnc3)CC2)no1, the inhibition was -30.2% (inactive). In the case of COc1cccc(-n2nnc3c(=O)n(CC(=O)N4CCCCC4)cnc32)c1, the inhibition is reported as -13.7% (inactive). With CCc1cc(=O)oc2cc(C)cc(OCC(C)=O)c12 the inhibition was -8.5% (inactive). For CC(=O)Oc1ccc2nc(/C=C/c3ccccc3)oc(=O)c2c1, the inhibition was -9.3% (inactive). In the case of O=C(CNc1ccccc1)N/N=C/c1c(O)ccc2ccccc12, the inhibition is reported as -10.9% (inactive). For CCC(=O)/C=C1/Sc2ccc(OC)cc2N1CC, the inhibition was 22.6% (inactive). In the case of Cc1nc2cc(NC(=O)Nc3cccc4ccccc34)ccc2n1C, the inhibition is reported as -27.6% (inactive). For CC(=O)Nc1nc2c(ccc3ccccc32)s1, the inhibition was -38% (inactive). For CCOC(=O)N1CCN(S(=O)(=O)/C=C/c2ccccc2)CC1, the inhibition was 9.2% (inactive). For O=c1cc(C(F)(F)F)[nH]c2c(C(F)(F)F)cccc12, the inhibition was 72.8% (active). With Cc1ccc(C(=O)Nc2cccc(C(=O)NCc3ccccc3)c2)cc1 the inhibition was -41.3% (inactive). In the case of Oc1[nH]c2ccccc2c1C=Nc1ccc2c(c1)OCO2, the inhibition is reported as 14.2% (inactive). With CCOC(=O)C1=C(CSc2nc3ccccc3s2)NC(=O)NC1c1ccc(OC)cc1 (stereo unspecified) the inhibition was 67.5% (active). With C/C(=N/NC(=O)c1ccc(C)s1)c1cccnc1 the inhibition was -53.1% (inactive). For COc1ccc(C(=O)ON=C2CCN(C)CC2)cc1, the inhibition was -31.9% (inactive). For CC(=O)N1c2ccccc2C2(O)N=C(C)SC12 (stereo unspecified), the inhibition was 66.4% (active). With CN(Cc1ccccc1)S(=O)(=O)c1ccc(Cl)c(C(=O)NCc2ccc3c(c2)OCO3)c1 the inhibition was -8.3% (inactive). For COc1ccc(/C=C/C(=O)Nc2ccc3nc4n(c(=O)c3c2)CCCC4)cc1OC, the inhibition was -31.1% (inactive). With C=CCNC(=S)N/N=C/c1ccc(-c2ccc(OC)cc2)o1 the inhibition was 59.5% (active). For Cc1ccccc1NC(=O)CC1c2ccccc2CC(C)(C)N1C (stereo unspecified), the inhibition was -25.6% (inactive). With CN1CCN(c2ccc(-c3ccnn3C(=O)Nc3cccc(C(F)(F)F)c3)cc2)CC1 the inhibition was 19.1% (inactive). In the case of O=C(COC(=O)c1ccco1)NC1CCCC1, the inhibition is reported as -23.8% (inactive). In the case of Clc1ccc(COn2c(-c3ccc(Cl)cc3)nc3ccccc32)cc1, the inhibition is reported as -31.8% (inactive). For O=C(Nc1ccc(O)cc1)c1cc2ccccc2c(=O)s1, the inhibition was -2.1% (inactive). In the case of COCCCn1c(SCCc2ccccc2)nc2cc(OC)c(OC)cc2c1=N, the inhibition is reported as 49.8% (active). With Cc1cc2ccccn2c1C(=O)c1ccc(C#N)cc1 the inhibition was 2% (inactive). For O=C(Cn1c(=O)c2cccn2c2ccccc21)Nc1ccc(F)cc1F, the inhibition was -12.1% (inactive). For CCCN(CCC)c1ncnc2c1cnn2-c1ccc(OC)cc1, the inhibition was -46.4% (inactive). For Cc1cccc2c1CC(C)(C)N=C2C1=C(O)CCCC1=O, the inhibition was -19.9% (inactive). With CC(C)(C)c1ccc(Cn2c(=O)cnc3ccccc32)cc1 the inhibition was 48.9% (active). For CCc1ccc(NC(=O)COc2cccc(-n3cnnn3)c2)cc1, the inhibition was 4.3% (inactive). With Cc1ccnc(NS(=O)(=O)c2ccc(NC(=O)c3cc(=O)c4ccccc4o3)cc2)n1 the inhibition was -0.9% (inactive). For COc1ccc(/C=C/C(=O)c2ccc(Cl)s2)cc1O, the inhibition was -46% (inactive). With CNc1ccccc1C(=O)OC(C)C(=O)Nc1ccc(Cl)cn1 (stereo unspecified) the inhibition was 54.3% (active). With N/C(=N\OC(=O)c1ccccc1)c1ccccn1 the inhibition was 18.4% (inactive). In the case of CSc1ccc(CN2CCC(Cc3ccccc3)CC2)cc1, the inhibition is reported as 80.3% (active). For COCc1nnc(NC(=O)C2CCN(C(=O)c3ccco3)CC2)s1, the inhibition was -4% (inactive). With C/C(CC(=O)NCc1ccc(Cl)cc1)=N\NC(=O)Cc1ccccc1 the inhibition was -22.7% (inactive). With O=C(O)CCn1cc(/C=C/C(=O)c2ccc(Cl)cc2)c(-c2ccc(Br)cc2)n1 the inhibition was 52.9% (inactive). With Cc1ccc(NC(=O)CCn2cccc2)cc1 the inhibition was 3.6% (inactive). With COc1ccc(CN(C)S(=O)(=O)c2nnc(NC(=O)c3cccc(F)c3)s2)cc1OC the inhibition was 4.4% (inactive). In the case of Cc1cc(C(=O)CSc2nnc(NCc3ccccc3)s2)c(C)n1C, the inhibition is reported as -18.8% (inactive). In the case of C/C=C(\CS(=O)(=O)c1ccccc1)S(=O)(=O)c1ccccc1, the inhibition is reported as 60.5% (inactive). In the case of CC(C)C1Cc2c(sc3[nH]c(=S)n(Cc4ccccc4)c(=O)c23)CO1 (stereo unspecified), the inhibition is reported as 92.4% (active). In the case of CN(Cc1ccc(Cl)s1)C(=O)CCl, the inhibition is reported as 99.8% (active). For CCCCC/C(=N\NC(=O)Nc1ccccc1)c1ccccc1, the inhibition was -2.9% (inactive). In the case of c1ccc(CN=C2NN=C(c3cc4ccccc4o3)CS2)cc1, the inhibition is reported as -43% (inactive). With CCn1c2ccccc2c2cc(/C=N/NC(=O)c3ccc(O)cc3)ccc21 the inhibition was 32.8% (inactive). With O=C(Nc1ccccn1)c1ccc2ccccc2c1O the inhibition was -61.1% (inactive). With O=C(NCc1nc(-c2ccc(C(F)(F)F)cc2)no1)Nc1ccc(F)cc1F the inhibition was 3.8% (inactive). With CC1CCCCN1C(=O)C(=O)c1cn(CC(=O)N2CCCCCC2)c2ccccc12 (stereo unspecified) the inhibition was -20.8% (inactive). For CC(C(=O)N(C1CC1)C1(C(=O)Nc2ccccc2)CCCC1)N1C(=O)c2ccccc2C1=O (stereo unspecified), the inhibition was 7.8% (inactive). With Cc1cc(SCC(=O)c2cccs2)n2nc(C)c(-c3ccc(Cl)cc3)c2n1 the inhibition was 79.4% (active). In the case of CC(C)c1ccccc1OCC(=O)Nc1ccc2[nH]ncc2c1, the inhibition is reported as 47.7% (active). For Cc1ccc2c(c1)CCCN2C(=O)Nc1ccc2c(c1)OCO2, the inhibition was -2.3% (inactive). For O=C(/C(=N\Nc1ccccc1)Sc1nnnn1-c1ccccc1)c1ccccc1, the inhibition was 93.1% (active). With O=C(N/N=C/c1ccc([N+](=O)[O-])o1)c1cc2c(ccc3ccccc32)o1 the inhibition was 41.1% (inactive). For Cc1c(C)[n+](=O)c2c(n1[O-])C(Br)CCC2Br (stereo unspecified), the inhibition was -7.3% (inactive). For O=c1cc(C(F)(F)F)oc2c1ccc1ccccc12, the inhibition was -3.4% (inactive). For O=C(O)c1ccc(N/N=C/c2c(F)cccc2Cl)cc1, the inhibition was 26.1% (active). With O=C(CNS(=O)(=O)c1cccc2nsnc12)NCc1ccc(Cl)cc1 the inhibition was 47.4% (active). With COc1ccc(C)cc1-n1nc2ccccc2n1 the inhibition was -40% (inactive). With CCC(CCC(=O)Nc1nncs1)C(=O)O (stereo unspecified) the inhibition was 0.6% (inactive). In the case of Fc1cccc(CNc2ncnc3cc(Cl)ccc23)c1F, the inhibition is reported as 0.2% (inactive). With CCOC(=O)c1c(-c2ccc(C)o2)csc1NC(=O)CN1CCOCC1 the inhibition was 14.9% (inactive). In the case of Oc1ccc(N=Nc2ccc3c(c2)OCCO3)c2ncccc12, the inhibition is reported as 106% (active). With COC(=O)C(Cc1c[nH]c2ccccc12)NC(=O)c1cccs1 (stereo unspecified) the inhibition was -7.6% (inactive). For Cc1ccsc1C(=O)NNC(=O)C1C2C=CC(C2)C1C(=O)O (stereo unspecified), the inhibition was 72.2% (active). With c1ccc(-c2noc(-c3ccncc3)n2)nc1 the inhibition was -30.8% (inactive). For C=CCn1c(C)cc(C2=NNC(=NCC)SC2)c1C, the inhibition was 103% (active). For CCOC(=O)N1CCN(CC(O)COc2c(C)cccc2C)CC1 (stereo unspecified), the inhibition was 24.9% (inactive). In the case of C=CCNc1nnnc2c1sc1nc(N3CCOCC3)c3c(c12)CCCC3, the inhibition is reported as -1.1% (inactive). In the case of O=C(O)C(=O)/C(=C\c1cccc2ccccc12)c1ccc2ccccc2n1, the inhibition is reported as 2.3% (inactive). For N#CC(C(=O)OC1CCCCC1)c1nc2ccccc2nc1N1CCCCC1 (stereo unspecified), the inhibition was 4.5% (inactive). In the case of Cc1ccccc1Cn1cc(C)c(=O)[nH]c1=O, the inhibition is reported as -20.8% (inactive). For Cc1nn(Cc2ccccc2)c(C)c1/C=N/NC(=O)c1cccnc1, the inhibition was 25.8% (inactive). With O=C(c1cc2ccccc2oc1=O)N(Cc1ccc2c(c1)OCO2)Cc1ccco1 the inhibition was -2.2% (inactive). With Clc1ccc(-c2cnn3c(-c4ccncc4)ccnc23)cc1 the inhibition was 52% (active). In the case of CC1CN(S(=O)(=O)c2ccc(C(=O)Nc3ccc(S(=O)(=O)Nc4ncccn4)cc3)cc2)CC(C)O1 (stereo unspecified), the inhibition is reported as -34.7% (inactive). In the case of CC1=CN2C(=N)/C(=C/c3ccc(Sc4ccc(C)cc4)o3)C(=O)N=C2S1, the inhibition is reported as -6.2% (inactive). With CC(=O)C(=Cc1ccc(C(=O)O)cc1)C(C)=O the inhibition was -17.7% (inactive). In the case of CC(C)(C)C(=O)COC(=O)CCc1nc2ccccc2[nH]c1=O, the inhibition is reported as 2.2% (inactive). With Cc1ccc(OCC(O)CN2C(=O)NC(C)(C)C2=O)c(C)c1 (stereo unspecified) the inhibition was -16.8% (inactive). For O=C(O)c1ccc2c(=O)n3c(nc2c1)/C(=C/c1ccccc1Br)CC3, the inhibition was -85.4% (inactive). With CCc1ccc(NC(=O)CCCN2C(=S)NC(C)(C)CC2C)cc1 (stereo unspecified) the inhibition was -30.4% (inactive). In the case of CC(C)(CO)NS(=O)(=O)c1ccc2c(c1)oc(=O)c1cc(S(=O)(=O)NC(C)(C)CO)ccc12, the inhibition is reported as -6.5% (inactive). With O=C(O)c1ccc2c(=O)n3c(nc2c1)/C(=C/c1ccc(C(F)(F)F)cc1)CC3 the inhibition was 1.9% (inactive). With CCOC(=O)c1ccc(NS(=O)C23CC4CC(CC(C4)C2)C3)cc1 (stereo unspecified) the inhibition was -39.1% (inactive). For COc1ccccc1OC(=O)Cc1cccc2ccccc12, the inhibition was 63.8% (inactive). In the case of Cc1c(Cl)c([N+](=O)[O-])nn1CCCC(=O)Nc1cccc(O)c1, the inhibition is reported as -0.3% (inactive). For O=C(O)/C=C\C(=O)NNC(=O)c1cc(-c2ccccc2)n[nH]1, the inhibition was -10% (inactive). For C=CCNc1cnn(-c2ccc(C)cc2)c(=O)c1Sc1ccc(C)cc1, the inhibition was 11.6% (inactive). For CSc1nncc(-c2ccc(F)cc2)n1, the inhibition was 12.5% (inactive). With Cc1nnsc1S(=O)(=O)c1ccccc1 the inhibition was -10.8% (inactive). In the case of O=S(=O)(NCc1nc2ccccc2[nH]1)c1ccccc1, the inhibition is reported as -21.9% (inactive). In the case of NC(=O)c1c(NC(=O)C(=O)NCCCN2CCOCC2)sc2c1CCCC2, the inhibition is reported as 6% (inactive). In the case of Cc1ccc2c(Cl)c(C(=O)NCc3cccnc3)sc2c1, the inhibition is reported as 12.2% (inactive). For CC(=O)c1cccc(NC(=O)Nc2ccc3c(c2)OCO3)c1, the inhibition was -20.8% (inactive). For CC(C)(C)OC(=O)N/N=C/c1cccn1-c1ccc([N+](=O)[O-])cc1, the inhibition was -6.6% (inactive). For CCC(=O)c1ccc(Oc2ccc(C(=O)c3ccc(C)cc3)cc2[N+](=O)[O-])cc1, the inhibition was 40.1% (inactive). For O=C(C[N+]1(CC#Cc2ccccc2)CCCCC1)c1ccc(Cl)cc1, the inhibition was -15.6% (inactive). For O=C(Cn1cnc2ccccc2c1=O)Nc1cccc(S(=O)(=O)N2CCCCC2)c1, the inhibition was 3.7% (inactive). With O=C(Nc1ccc(F)cc1)c1nc[nH]c1C(=O)O the inhibition was -6.5% (inactive). In the case of CCN(CC)CCNC(=O)c1cn(CC)c2ccc(S(=O)(=O)N(C)C)cc2c1=O, the inhibition is reported as -4.5% (inactive). For Cc1cc(N2CCC(C(N)=O)CC2)nc(-c2ccccc2)n1, the inhibition was 2% (inactive). In the case of N/C(=N\OCc1ccc([N+](=O)[O-])cc1)c1ccccn1, the inhibition is reported as 88.4% (active).
